In PubChem BioAssay one finds composite z-score and z-score data, which are given here for five compounds.

Assay [1] can be described thus: compounds binding Alexa647 anti-His antibody – biochemical, small-molecule microarray, 635 nm fluorescence, artefact control for SMM control protein annotation, primary screen (AID 1128).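 Further: score merges feature fluorescence with signal-to-noise for each printed compound spot.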 As to conditions: higher = more signal.
The subject of assay [2] is Human papillomavirus type 1a E7 protein (residues 1-88). Description: HPV1a E7 small-molecule binders, primary screen, biochemical, small-molecule microarray, residues 1-88, 635 nm (AID 1129). Particulars: small-molecule microarray binding, fluorescence 635 nm; higher = more signal.
Assay [3] concerns the target Focal adhesion kinase 1 (Homo sapiens) (UniProt Q05397). Description: PTK2 protein binding on printed compound slides – biochemical, small-molecule microarray, 635/667 nm fluorescence, BSA, DTT, primary screen (AID 1130).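 Further: composite of spot emission at 667 nm and signal to noise over triplicate slides.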 Particulars: 635 nm fluorescence, higher = more signal.
Assay [4] deals with Fibrinogen (Alexa647-labelled). Description: Alexa647-fibrinogen binding to printed small molecules – biochemical, small-molecule microarray, 635/667 nm fluorescence, artefact control for SMM control-protein annotation, profiling panel (AID 1131).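 Further: z-score merges 667 nm fluorescence with per-spot signal-to-noise over triplicate slides.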 As to conditions: fibrinogen-A647 binding fluorescence, higher = more signal.
Assay [5] has as its target Follistatin (Homo sapiens) (UniProt P19883). Description: FST protein binding to printed compounds – biochemical, small-molecule microarray, 635/667 nm fluorescence, primary screen (AID 1132). As to conditions: 635 nm fluorescence, higher = more signal.
In assay [6] the target is Fibroblast growth factor 2 (Homo sapiens) (UniProt P09038). Description: basic fibroblast growth factor binding to printed compounds – biochemical, small-molecule microarray, 635/667 nm fluorescence, primary screen (AID 1133). Particulars: FGF2, fluorescence 635/667, higher = more signal.
The nature of assay [7]: JC-1 mitochondrial potential readout, lung cancer cells – cell-based, A549, JC-1 fluorescence, basal, 24 h, 100 nL, profiling panel (AID 1138).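 Further: A549 lung adenocarcinoma cells under basal conditions with no added stimulus; test concentration not given here.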 As to conditions: higher = more signal.
The next assay concerns Lefty1. Kind of assay: Lefty1 protein binding to printed compounds – biochemical, small-molecule microarray, 635/667 nm fluorescence, primary screen (AID 1139). As to conditions: fluorescence 635/667, higher = more signal.
The test system of assay [8] is wheat germ agglutinin (Triticum aestivum), Alexa647-labelled. Kind of assay: Alexa647-WGA lectin binding to printed small molecules – biochemical, small-molecule microarray, 635/667 nm fluorescence, artefact control for SMM control-protein annotation, profiling panel (AID 1140).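 Further: score merges 667 nm feature emission with signal to noise over triplicate slides.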 Particulars: WGA-A647 binding, 635 nm fluorescence, higher = more signal.
The target in assay [9] is Luciferin 4-monooxygenase (Photinus pyralis) (UniProt P08659). Description: inhibition of purified Photinus pyralis luciferase – biochemical, luminescence, purified enzyme, 2006 set, primary screen (AID 1141).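 Further: cell-free assay with purified firefly luciferase at 100 ng per well in PBS; test concentration not given here.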 As to conditions: purified firefly luciferase, SteadyGlo luminescence, 30 min; higher = more signal, called active from +8 up or from −8 down.
The subject of assay [10] is Wnt5a (protein binding on small-molecule microarray). Description: small molecules binding Wnt5a protein – biophysical, small-molecule microarray, 635/667 nm fluorescence, primary screen (AID 1142).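 Further: fluorescence read at 667 nm with signal to noise per printed feature.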 Particulars: 635 nm fluorescence, higher = more signal.
Assay [11] is described as follows: ATP-based viability of Huh7 replicon cells – cell-based, CellTiter-Glo luminescence, basal, 48 h, cytotoxicity control for HCV replication inhibitor project, primary screen (AID 1143).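 Further: Huh7 hepatoma cells carrying a hepatitis C replication reporter with no stimulus; test concentration not given here.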 Particulars: higher = more signal, called active from +8 up or from −8 down. Background: Replicon systems follow genome replication, usually without infectious particles.
The nature of assay [12]: Pseudomonas biofilm growth suppression – PAO1 strain, BacTiter-Glo luminescence, LB-PBS, primary screen (AID 1144). As to conditions: P. aeruginosa PAO1 biofilm, 12 h, higher = more signal.
Assay [13] in a line: basal CRE-LacZ reporter activity in PC12 – cell-based, unstimulated, primary screen (AID 1145). Particulars: no forskolin, luminescence, 4.5 h, higher = more signal, called active from +8 up or from −8 down.
A short description of assay [14]: forskolin-driven CRE-LacZ activity in PC12 – cell-based, CRE-LacZ reporter, forskolin-stimulated, primary screen (AID 1146).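 Further: PC12 cells with 6xCRE LacZ reporter stimulated by forskolin 10 µM; beta-galactosidase reporter signal reflecting CREB driven transcription.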 As to conditions: luminescence, 4.5 h, higher = more signal, called active from +8 up or from −8 down.
Assay [15] has as its target Streptavidin (Streptomyces avidinii) (UniProt P22629). Kind of assay: compounds binding control protein streptavidin – biophysical, small-molecule microarray, 635/667 nm fluorescence, artefact control for SMM compound annotation, primary screen (AID 1147).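 Further: signal reflects streptavidin binding to arrayed compounds as a control protein.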 As to conditions: higher = more signal.
Assay [16] is described as follows: probe aInhba binding on compound microarray – biochemical, small-molecule microarray, 635/667 nm fluorescence, primary screen (AID 1148).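 Further: score merges 667nm spot fluorescence with signal-to-noise for antibody binding to printed compounds.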 Particulars: higher = more signal.
In assay [17] the target is Torsin-1A (Homo sapiens) (UniProt O14656). Kind of assay: TOR1A wild-type binding on microarray – cell lysate, small-molecule microarray, lysate, 635/667 nm, primary screen (AID 1149). Particulars: COS7 hTOR1A-WT lysate, 635 nm fluorescence, higher = more signal.
Assay [18] has the same target. Description: torsin A mutant lysate binding on microarrays – cell lysate, small-molecule microarray, COS7 lysate, 635/667 nm fluorescence, primary screen (AID 1150).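 Further: score pools 667 nm emission and signal to noise measuring lysate protein binding.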 Particulars: COS7 hTOR1A mutant lysate, 635 nm fluorescence, higher = more signal.
For assay [19], the system named is Sonic hedgehog protein (Shh). Kind of assay: Sonic hedgehog microarray binding compounds – biochemical, small-molecule microarray, 635/667 nm fluorescence, primary screen (AID 1151).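 Further: Shh protein binding to compounds spotted on small-molecule microarray slides; score combines spot fluorescence intensity with signal-to-noise across triplicate slides.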 As to conditions: 635 nm fluorescence, higher = more signal.

Calls of active or inactive are those of the source. Unless noted, how the calls were made is not given here.

Chain of Fibroblast growth factor 2 (Homo sapiens) (P09038 whole entry, looked up): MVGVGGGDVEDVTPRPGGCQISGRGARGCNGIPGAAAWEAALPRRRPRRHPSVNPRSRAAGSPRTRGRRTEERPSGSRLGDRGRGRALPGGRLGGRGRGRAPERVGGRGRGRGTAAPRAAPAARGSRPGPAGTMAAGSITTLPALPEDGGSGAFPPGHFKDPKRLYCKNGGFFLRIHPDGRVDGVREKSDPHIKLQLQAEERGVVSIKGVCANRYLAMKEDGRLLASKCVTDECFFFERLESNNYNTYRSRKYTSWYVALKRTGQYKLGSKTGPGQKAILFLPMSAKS
Chain of Streptavidin (Streptomyces avidinii) (P22629 whole entry, looked up): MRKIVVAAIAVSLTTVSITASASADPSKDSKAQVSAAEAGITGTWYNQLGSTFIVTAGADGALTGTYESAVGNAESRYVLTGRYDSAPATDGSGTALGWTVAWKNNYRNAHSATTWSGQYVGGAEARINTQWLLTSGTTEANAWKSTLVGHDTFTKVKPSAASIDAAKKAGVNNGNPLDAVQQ
Chain of Torsin-1A (Homo sapiens) (O14656 whole entry, looked up): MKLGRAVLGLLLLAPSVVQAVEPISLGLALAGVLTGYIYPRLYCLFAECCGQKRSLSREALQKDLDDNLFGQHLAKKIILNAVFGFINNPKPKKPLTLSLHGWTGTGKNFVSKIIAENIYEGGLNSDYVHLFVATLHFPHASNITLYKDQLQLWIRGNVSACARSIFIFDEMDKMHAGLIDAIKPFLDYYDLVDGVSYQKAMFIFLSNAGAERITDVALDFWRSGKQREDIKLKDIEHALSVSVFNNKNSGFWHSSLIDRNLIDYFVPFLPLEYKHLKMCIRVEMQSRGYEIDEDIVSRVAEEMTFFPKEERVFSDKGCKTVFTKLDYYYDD
Chain of Follistatin (Homo sapiens) (P19883 whole entry, looked up): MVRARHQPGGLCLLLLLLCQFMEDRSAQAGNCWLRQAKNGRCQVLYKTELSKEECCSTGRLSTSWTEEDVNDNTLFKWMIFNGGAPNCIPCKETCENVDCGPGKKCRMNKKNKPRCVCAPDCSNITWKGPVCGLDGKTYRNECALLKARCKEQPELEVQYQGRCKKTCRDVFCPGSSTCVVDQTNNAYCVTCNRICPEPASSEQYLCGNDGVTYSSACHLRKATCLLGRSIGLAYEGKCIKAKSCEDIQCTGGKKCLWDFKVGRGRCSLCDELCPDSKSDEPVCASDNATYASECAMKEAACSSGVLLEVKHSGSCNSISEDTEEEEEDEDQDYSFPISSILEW
Chain of Focal adhesion kinase 1 (Homo sapiens) (Q05397 whole entry, looked up): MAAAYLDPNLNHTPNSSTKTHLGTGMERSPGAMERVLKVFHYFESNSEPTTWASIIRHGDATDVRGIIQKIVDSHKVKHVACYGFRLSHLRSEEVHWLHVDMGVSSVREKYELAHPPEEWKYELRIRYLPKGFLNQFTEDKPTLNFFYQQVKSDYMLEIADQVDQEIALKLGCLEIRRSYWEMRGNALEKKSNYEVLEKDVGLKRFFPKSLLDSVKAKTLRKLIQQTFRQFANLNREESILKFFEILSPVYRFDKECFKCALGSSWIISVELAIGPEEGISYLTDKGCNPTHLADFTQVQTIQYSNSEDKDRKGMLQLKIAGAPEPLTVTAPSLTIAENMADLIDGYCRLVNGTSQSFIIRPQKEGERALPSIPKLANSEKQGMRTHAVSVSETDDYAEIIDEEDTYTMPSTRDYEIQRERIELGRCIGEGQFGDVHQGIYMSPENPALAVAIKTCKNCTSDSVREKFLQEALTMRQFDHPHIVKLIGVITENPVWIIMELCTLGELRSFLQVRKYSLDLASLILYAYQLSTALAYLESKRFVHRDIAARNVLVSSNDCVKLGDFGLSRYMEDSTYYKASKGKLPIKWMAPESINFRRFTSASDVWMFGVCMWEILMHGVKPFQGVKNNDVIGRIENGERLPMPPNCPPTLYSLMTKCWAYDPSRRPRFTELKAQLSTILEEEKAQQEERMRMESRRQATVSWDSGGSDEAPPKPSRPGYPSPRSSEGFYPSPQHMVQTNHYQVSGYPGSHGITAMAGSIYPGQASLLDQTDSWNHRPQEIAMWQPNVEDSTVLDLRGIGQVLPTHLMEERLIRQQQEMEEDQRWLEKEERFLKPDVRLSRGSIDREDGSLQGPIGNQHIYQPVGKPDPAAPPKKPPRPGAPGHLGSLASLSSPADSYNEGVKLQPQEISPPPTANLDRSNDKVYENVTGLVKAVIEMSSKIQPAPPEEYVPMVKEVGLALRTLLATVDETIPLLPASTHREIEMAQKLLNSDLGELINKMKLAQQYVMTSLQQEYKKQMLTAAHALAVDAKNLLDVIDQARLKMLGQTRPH
Chain of Luciferin 4-monooxygenase (Photinus pyralis) (P08659 whole entry, looked up): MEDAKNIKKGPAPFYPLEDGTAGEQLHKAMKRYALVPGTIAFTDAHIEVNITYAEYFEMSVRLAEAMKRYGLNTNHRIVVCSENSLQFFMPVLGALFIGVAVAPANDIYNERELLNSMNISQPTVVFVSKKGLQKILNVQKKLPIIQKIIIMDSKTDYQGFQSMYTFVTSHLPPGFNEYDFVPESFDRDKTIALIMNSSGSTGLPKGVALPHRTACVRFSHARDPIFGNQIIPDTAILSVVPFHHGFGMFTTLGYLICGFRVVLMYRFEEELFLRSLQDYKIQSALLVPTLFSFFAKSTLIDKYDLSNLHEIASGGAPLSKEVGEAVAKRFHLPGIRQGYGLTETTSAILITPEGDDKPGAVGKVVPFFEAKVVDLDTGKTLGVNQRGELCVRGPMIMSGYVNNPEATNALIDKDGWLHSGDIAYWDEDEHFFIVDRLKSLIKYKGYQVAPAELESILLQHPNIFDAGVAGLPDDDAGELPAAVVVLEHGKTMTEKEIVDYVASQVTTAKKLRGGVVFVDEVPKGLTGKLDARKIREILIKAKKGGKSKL

Regarding `COC(=O)[C@@]1(Cc2ccccc2)[C@H]2c3cc(C(=O)N(C)C)n(Cc4c(CO)[nH]cc(C)c4=O)c3C[C@H]2CN1C(=O)c1ccccc1`, the composite z-score is 0.886 in assay [1]; 0.677 in [2]; 0.206 in [3]; 0.819 in assay [4]; -0.0699 in assay [5]; -0.615 in assay [6]. Further, the composite z-score in the assay on Lefty1 is -0.016; in assay [8], 1; in assay [10], 0.259; in assay [15], 0.0174; in [16], -0.0963; with Torsin-1A (Homo sapiens) [17], 0.376. Moreover, the composite z-score with Torsin-1A (Homo sapiens) [18] was 0.478; in assay [19], -0.842. For the same compound, the z-score in assay [7] is 0.238; in [9] it was 0.379 (inactive); in [11], 0.229 (inactive); in [12] it was 0.268 (inactive); in [13] it was -0.568 (inactive); in assay [14], 0.977 (inactive).
In the case of `CCOC(=O)C[C@H]1[C@H](OC(=O)c2ccccc2-c2ccccc2)[C@@H](NC(=O)c2ccc(-c3ccccc3)cc2)c2cc(OCCCO)ccc2N1C(=O)c1ccc2ccccc2n1`, the composite z-score in assay [1] is 0.792; in assay [2], 0.472; in [3], -0.0377; in [4], 0.456; in assay [5], 0.57; in [6], 0.496. Moreover, the composite z-score with Lefty1 was 0.871; in [8], 0.181; in assay [10] it was 0.0868; in assay [15] it was 0.245; in assay [16] it was -0.106; with Torsin-1A (Homo sapiens) [17] it was 0.306. Besides, the composite z-score with Torsin-1A (Homo sapiens) [18] was determined as 0.554; in assay [19], 0.701. For the same compound, the z-score in assay [7] is 0.687; in assay [9], 0.555 (inactive); in assay [11], 0.0395 (inactive); in assay [12] it was -0.437 (inactive); in assay [13], -0.686 (inactive); in assay [14] it was 0.254 (inactive).
As to `C=C(COC)/C(=C/C[C@H](OC(C)=O)c1ccc(OCCO)cc1)c1cc(C(=O)OC)ccc1OC`, the composite z-score in assay [1] came out at 0.544; in [2], 1.07; in [3], 0.514; in assay [4], 0.436; in [5], 1.35; in [6] it was 1.67. The composite z-score with Lefty1 is 1.66; in assay [8], 0.395; in assay [10] it was 0.39; in assay [15], -0.313; in assay [16], 0.0566; with Torsin-1A (Homo sapiens) [17] it was 2.01. The composite z-score with Torsin-1A (Homo sapiens) [18] is 0.524; in [19], 1.92. The z-score is 2.8 in assay [7]; -1.71 (inactive) in assay [9]; -0.519 (inactive) in assay [11]; -0.339 (inactive) in assay [12]; 13.8 (active) in assay [13]; 0.696 (inactive) in [14].
As for `O=C1OCCC=C[C@H]2OC34C=CCN(Cn5nnc6ccccc65)C(=O)[C@H]3N(CCCCCCO)C(=O)[C@@H]4C12` (stereo not given in full), the composite z-score in [1] is -0.832; in assay [2] it was -0.48; in assay [3], -0.235; in assay [4] it was -0.907; in [5], -1.29; in assay [6], -1.24. Moreover, the composite z-score with Lefty1 was -1.28; in assay [8], -1.07; in [10], -0.512; in assay [15], -1.12; in [16] it was -0.561; in the assay with Torsin-1A (Homo sapiens) [17], -0.103. The composite z-score in the assay with Torsin-1A (Homo sapiens) [18] was -0.0648; in [19] it was -0.643. In addition, the z-score in [7] was 0.324; in assay [9], -0.718 (inactive); in assay [11], 0.523 (inactive); in [12], 0.863 (inactive); in assay [13], 0.191 (inactive); in [14] it was 0.0417 (inactive).
With `CC(C)(C)N1CC=CC23O[C@@H]4C=CCCOC(=O)C4[C@H]2C(=O)N(CCO)[C@@H]3C1=O` (stereo not given in full), the composite z-score is -0.513 in assay [1]; -0.991 in [2]; -0.541 in assay [3]; 0.0853 in assay [4]; -0.607 in assay [5]; 0.23 in assay [6]. Also, the composite z-score was -0.551 in the assay with Lefty1; -0.0465 in assay [8]; -0.323 in [10]; -0.485 in [15]; -0.237 in assay [16]; -0.102 with Torsin-1A (Homo sapiens) [17]. The figures for the composite z-score (in the assay with Torsin-1A (Homo sapiens) [18]; in assay [19]) were -0.664 and 1.09, respectively. Besides, the z-score in assay [7] was -0.845; in assay [9], 0.0324 (inactive); in assay [11], 0.297 (inactive); in [12], -0.249 (inactive); in assay [13] it was -1.44 (inactive); in assay [14], -0.443 (inactive).
